DUSP3 inh = VHR1 (DUSP3) phosphatase inhibition. recombinant VHR phosphatase, colorimetric substrate read-out. inhibition, % at 20 µM. hit rate 0.7% among 50,000. AID 1992; in the data active = inhibition above about 60%
Target sequence (P51452 whole entry, looked up): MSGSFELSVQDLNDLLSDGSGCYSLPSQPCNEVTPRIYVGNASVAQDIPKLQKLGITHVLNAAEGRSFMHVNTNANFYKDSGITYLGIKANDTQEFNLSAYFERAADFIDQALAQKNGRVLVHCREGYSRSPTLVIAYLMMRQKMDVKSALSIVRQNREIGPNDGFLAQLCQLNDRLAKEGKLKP
Large screens that a line does not name were inactive. Only a selection was taken, and hits are over-represented in it overall.

O=C1NC(=S)N(c2ccccc2)C(=O)/C1=C/c1ccc(-c2ccc(Cl)c(C(=O)O)c2)o1	none
CCOc1ccc(C(=O)Nc2cc(=O)n(C)c(=O)n2C)cc1	none
Cc1ccc(-c2ccc(C=C3C(=O)NC(=S)NC3=O)o2)c(Br)c1	none
Cc1cccc(OC(=O)COc2ccc(Cl)cc2Cl)c1	none
CCOc1cc(/C=C2/N=C(c3ccc(NC(C)=O)cc3)OC2=O)ccc1OCc1ccccc1	DUSP3 inh 86.0
O=C1NC(=S)N(c2cccc(Cl)c2)C(=O)/C1=C/c1ccc(Cl)cc1	none
O=c1[nH]c(=S)n(-c2ccc(Cl)c(Cl)c2)c(O)c1/C=C1/C=Nc2ccccc21	none
O=C1CC(c2ccccc2)CC2=C1C(c1cccc3ccccc13)Nc1ccccc1N2 (stereo not drawn)	none
O=C(O/C(=C/c1nccn1Cc1ccccc1Cl)c1ccc(F)cc1)c1ccc(F)cc1	DUSP3 inh 110.5
O=C(NCc1cccnc1)c1cc(-c2ccccc2)nc2ccccc12	none
CCOc1ccc(N2C(=O)NC(=O)/C(=C\c3ccc(I)o3)C2=O)cc1	none
COc1cccc(N2C(=O)CC(N3CCN(C/C=C/c4ccccc4)CC3)C2=O)c1 (stereo not drawn)	none
O=C(Nc1cccc2ccccc12)C1C2CCC3C(CCC21)C3(Cl)Cl (stereo not drawn)	none
CCOC(=O)c1c(NC(=O)Oc2ccccc2)sc2c1CCC(C)C2 (stereo not drawn)	none
CCCCNc1ccc2c3c(cc(=O)n2C)-c2ccccc2C(=O)c13	none
Cc1ccc(C)n1-c1ccc(Cl)cc1C(=O)O	DUSP3 inh 84.6
O=C(Nc1ccc(Cl)cc1)c1ccc(-c2cccc(Cl)c2)o1	none
COC(=O)c1sccc1NC(=O)c1ccc(OCC(C)C)cc1	none
O=C1NC(=S)N(c2cccc(Br)c2)C(=O)/C1=C/c1ccc(O)c(Cl)c1	none
CCOC(=O)/C=C(\C)Nc1cc(-c2ccc(Cl)cc2)[nH]n1	none
CCOc1ccc2c(c1)-c1c(ssc1=S)C(C)(C)N2C(=O)c1ccc(OC)c(OC)c1	none
O=C1OC(c2ccccc2)=C/C1=C/c1ccc(-c2ccc([N+](=O)[O-])cc2Br)o1	none
C=CCN1C(=O)/C(=C\c2ccc(OCC(=O)O)c(OC)c2)C(=O)NC1=S	none
CC(=O)N1c2ccc3ccccc3c2C2C=CCC2C1c1ccc(Br)cc1 (stereo not drawn)	none
O=C1C=CC(=O)c2c1c(-c1ccccc1)nn2-c1ccccc1	DUSP3 inh 86.0
O=C(COc1ccc(Cl)cc1)Nc1ccc(I)cc1Cl	none
O=C(Nc1cccc2ccccc12)C1(c2ccccc2)CC1(Cl)Cl (stereo not drawn)	DUSP3 inh 117.7
Brc1cc(/C=N/Nc2ccccn2)oc1Br	none
CCCOC(=O)c1ccc(NC(=O)c2ccc(-c3cccc(Cl)c3)o2)cc1	DUSP3 inh 109
Cc1ccc(N(CC(=O)Nc2cccnc2)S(=O)(=O)c2ccc(F)cc2)cc1	none
CCCOC(=O)c1c(-c2ccccc2)csc1N	none
Cc1cc2ncn(CC(O)COc3ccc4ccccc4c3Br)c2cc1C (stereo not drawn)	none
COCCCNS(=O)(=O)c1ccccc1[N+](=O)[O-]	none
C/C(=N/NC(=O)c1ccccc1)c1ccc2c3c(cccc13)CC2	none
CCN1C(=O)/C(=C\c2ccc(N(C)C)c(Br)c2)SC1=S	none
Cc1ccc(-c2ccccc2)n1-c1ccc(O)c(C(=O)O)c1	DUSP3 inh 99
O=C(O)C1Nc2ccc([N+](=O)[O-])cc2C2C=CCC12 (stereo not drawn)	DUSP3 inh 96.5
Cc1ccc(N(CC(=O)NC2CCCC2)S(=O)(=O)c2ccccc2)cc1	none
